According to article PMC4336329 (PLoS ONE, 2015):
In all, about 310,000 compounds went through this assay and about 14,000 (4.5%) showed an effect of 50% or more. The effect is printed as a negative number. The sample holds strong results, similar compounds and a random draw of the others, so the mix is not that of the screen.

target: human ether-à-go-go-related gene (hERG) potassium channel (human, UniProt Q12809); assay: primary screen, population patch clamp on CHO cells stably expressing hERG; higher = less effect of the substance
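Note: peak tail current of the secondary pulse compared with the same well before compound.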

Sequence of human ether-à-go-go-related gene (hERG) potassium channel (Q12809 whole entry, looked up): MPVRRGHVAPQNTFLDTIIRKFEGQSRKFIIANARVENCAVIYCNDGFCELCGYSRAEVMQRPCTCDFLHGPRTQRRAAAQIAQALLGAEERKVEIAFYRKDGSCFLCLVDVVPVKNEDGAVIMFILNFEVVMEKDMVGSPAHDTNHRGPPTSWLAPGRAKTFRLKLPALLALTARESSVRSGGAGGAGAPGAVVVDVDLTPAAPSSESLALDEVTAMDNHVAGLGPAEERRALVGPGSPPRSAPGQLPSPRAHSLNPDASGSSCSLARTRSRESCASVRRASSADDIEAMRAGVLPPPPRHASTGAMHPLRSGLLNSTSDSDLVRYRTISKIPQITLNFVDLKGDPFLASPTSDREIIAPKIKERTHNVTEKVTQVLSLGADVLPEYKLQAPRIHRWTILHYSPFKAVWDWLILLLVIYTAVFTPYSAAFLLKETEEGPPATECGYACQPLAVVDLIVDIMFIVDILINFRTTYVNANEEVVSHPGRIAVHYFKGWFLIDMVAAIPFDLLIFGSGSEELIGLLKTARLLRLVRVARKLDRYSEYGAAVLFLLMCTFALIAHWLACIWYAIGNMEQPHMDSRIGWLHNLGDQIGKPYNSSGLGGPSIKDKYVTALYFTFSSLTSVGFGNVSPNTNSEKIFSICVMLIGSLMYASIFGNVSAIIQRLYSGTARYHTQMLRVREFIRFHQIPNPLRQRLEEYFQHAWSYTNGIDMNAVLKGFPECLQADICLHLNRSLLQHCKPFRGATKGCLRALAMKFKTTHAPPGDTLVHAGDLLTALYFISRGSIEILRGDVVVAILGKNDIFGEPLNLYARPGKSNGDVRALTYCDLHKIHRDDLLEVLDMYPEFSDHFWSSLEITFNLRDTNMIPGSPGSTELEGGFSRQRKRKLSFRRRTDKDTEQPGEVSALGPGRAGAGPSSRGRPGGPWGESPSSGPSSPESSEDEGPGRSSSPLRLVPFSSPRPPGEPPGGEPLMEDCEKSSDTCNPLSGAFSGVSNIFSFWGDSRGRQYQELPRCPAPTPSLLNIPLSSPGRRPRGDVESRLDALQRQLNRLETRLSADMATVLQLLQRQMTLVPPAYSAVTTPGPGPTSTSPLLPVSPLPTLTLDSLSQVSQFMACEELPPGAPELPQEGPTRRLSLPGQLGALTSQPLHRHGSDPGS

Compound	hERG current change (%, negative = inhibition) at 10uM
CC(=O)OC1N=C(c2ccc(Cl)cc2)c2cc(Br)ccc2NC1=O (stereo not shown)	-55%
CCN(Cc1nc2ccccc2c(=O)[nH]1)Cc1cc(=O)oc2cc(C)c(C)cc12	-41.4%
c1ccc(C[C@H]2CN=C(Nc3ccccc3)N2CC2CCC2)cc1	-63%
COc1cc(NC(=O)COc2ccc(-n3ccnc3)cc2)cc(OC)c1	-51.3%
Cc1cccc2sc(N(CCCN(C)C)C(=O)CCS(=O)(=O)c3ccccc3)nc12	-35%
COc1ccc(C(=O)Oc2cc(C)[nH]c(=O)c2[N+](=O)[O-])c(OC)c1	11.9%
COc1ccccc1C1SCCN1C(=O)c1ccc([N+](=O)[O-])cc1 (stereo not shown)	-38.7%
CSc1ccccc1C(=O)C1CCCN(C(=O)c2cc(C(C)C)no2)C1 (stereo not shown)	-69.6%
CCOC(=O)C1CCN(Cc2cccc(OCc3ccccc3)c2)CC1.O=C(O)C(=O)O	-43.2%
COc1ccc(S(=O)(=O)Cc2ccc(C(=O)NC3CCC(C)CC3)o2)cc1 (stereo not shown)	-15.8%
O=C(CSc1nnc(-c2cccs2)o1)N1CCCCC1	2.99%
CCCCCn1c(NC2CCCCC2)nc2c1c(=O)[nH]c(=O)n2C	-17.6%
CCCCOC(=O)c1ccc(NC(=O)CSC2=Nc3ccccc3C3CC=NN23)cc1 (stereo not shown)	15.4%
CCN(Cc1ccc2c(c1)OCO2)C(=O)CSc1nc(C)nc2sc(C)c(C)c12	-5.76%
CCC(C)NC(=O)C1CCC(CNS(=O)(=O)c2ccc3c(c2)N(C(C)=O)CCO3)CC1 (stereo not shown)	6.84%
O=C(O)CC1SC(=O)NC1=O (stereo not shown)	4.76%
CC(C)CCOP(=O)(c1ccc(N(C)C)cc1)C(O)c1ccc(Cl)cc1Cl (stereo not shown)	0.259%
CCOC(=O)c1[nH]ncc1[C@@H]1C[C@H]2CN(Cc3cccc(Cl)c3)C(=O)[C@]23CCCN13	-27.4%
Cl.O=C(CCN1CCN(CCO)CC1)Nc1ccc(C2CCCC2)cc1	-43%
CC1CN(CC(O)COC(c2ccc(Cl)cc2)c2ccc(Cl)cc2)CC(C)O1.Cl (stereo not shown)	-71.9%
COCCn1c(=S)[nH]c2cc(OC)c(OC)cc2c1=O	11%
Cc1ccc(OCC(=O)N/N=C2/SCC(=O)N2Cc2ccco2)cc1	-28%
CCC(=O)Oc1cccc(C(=O)Nc2cccc(NC(=O)c3ccco3)c2)c1	-1.06%
CCCn1c2ccccc2c2cnn(CC(=O)NCCCN3CCCC(C)C3)c(=O)c21 (stereo not shown)	-70.8%
Cc1nn(Cc2ccc(Cl)cc2)c2sc(C(=O)O)cc12	31.1%
COc1cc(O)c(C(CCN2CCCC(C)C2)c2ccc3c(c2)OCO3)c(OC)c1 (stereo not shown)	-77.5%
O=C(NCC1CCN(Cc2ccccc2F)CC1)Nc1cccc(Br)c1	-43.2%
O=C(CNS(=O)(=O)c1ccc(Br)cc1)OCc1cc(=O)n2cc(Br)ccc2n1	-26%

Compound	hERG current change (%, negative = inhibition) at 10uM
COc1ccc(NC(=S)N(Cc2ccc(C)cc2)Cc2ccccn2)cc1	-50.5%
CCOC(=O)CC(=O)Nc1ccc(Br)cc1C(=O)O	-11.3%
CCOC(=O)c1cc(-c2ccncc2)nc2c1c(C)nn2C	-14.8%
CCOC(=O)c1cccc(COC(=O)c2cccc(-c3nnc(-c4ccccc4)o3)c2)c1	-2.94%
Cn1c(=O)[nH]c(=O)c2c1nc(CN1CCN(c3cccc(Cl)c3)CC1)n2CCc1ccccc1	-21.8%
CCN(CC)CCNC(=S)Nc1ccc2nc(N3CCOCC3)cc(C)c2c1	11.7%
CC(=O)Nc1cc(C)nn1-c1nc(C)cc(C)n1	25.4%
CCc1ccc(CNCc2ccc(OCC(O)CN(C)Cc3ccccc3)cc2)nc1 (stereo not shown)	-17.4%
CSc1nc2sccc2c(=O)[nH]1	32.8%
Cc1ccc(S(=O)(=O)N2CCCCC2)cc1C(=O)N(C)CCOc1ccccc1	-48%
OC1CCN(Cc2cn(Cc3ccccc3)nc2-c2cc3ccccc3o2)CC1	-50.7%
Fc1ccccc1NC(=S)NC1CCCC1	14%
Cc1cccc(N2CCC(N3CCN(C4CCCCC4)C(CCO)C3)CC2)c1C (stereo not shown)	-42.7%
CCOc1cccc(OCCCCN2CCCCC2)c1	-38.1%
O=C(c1cccs1)N1CCN(c2nc3ccc([N+](=O)[O-])cc3s2)CC1	-7.47%
CC1=CCC2C(=O)N(CCc3c[nH]c4ccccc34)C(=O)C2C1 (stereo not shown)	-9.31%
CCOC(=O)C(C)Sc1nnc(Cc2cc(=O)[nH]c(=O)[nH]2)n1-c1ccc(Cl)cc1 (stereo not shown)	2.15%
Cc1cn(C)c(=O)n(C)c1=O	4.46%
CCc1ccc(NC(=O)Nc2cc(C(=O)O)ccc2N2CC3CC(C2)c2cccc(=O)n2C3)cc1 (stereo not shown)	20.4%
O=C1Nc2cc(C(=O)NCCCN3CCCC3)ccc2S/C1=C/c1ccccc1F	-69.5%
COc1cccc(-c2cc(C(=O)N3CCN(Cc4ccccc4)CC3)no2)c1	-15.7%
CS(=O)(=O)NCC(c1cccnc1)N1CCN(c2ccccc2F)CC1 (stereo not shown)	-9.77%
Cc1nc(CC(=O)NNS(=O)(=O)c2ccc(F)c(Cl)c2)cs1	20%
CN1CCN(C(=O)C2=C[C@H](c3ccc(Br)cc3)C[C@H](OCCCCO)O2)CC1	-47.7%
CC(NC(=O)C(C)(C)C)C(c1cccs1)N1CCN(Cc2ccccc2)CC1 (stereo not shown)	-14.3%
COc1ccc(CCNC(=O)C2CC3Cn4c(nc5cc6ccccc6cc54)C3N2C)cc1 (stereo not shown)	-43.7%
COCCNC(=O)C1CCC(CNS(=O)(=O)c2c(C)cc(C)cc2C)CC1 (stereo not shown)	7.72%
